# Assay outcomes (PubChem BioAssay)
# FBPA coupling cs: counter-screen for Giardia aldolase inhibitors: coupling enzyme system; coupling enzyme system counterscreen, AmpLite Red fluorescence; hit rate 0.67% among 290,000; activity change, negative = inhibition, % at 58.2 µM, hits read low; in the data active means activity change below about -30%
#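 Compounds tested against the coupling enzymes alone at 57.5 uM final; readout was AmpLite Red fluorescence (525/598 nm) after 20 min at RT.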
# G9a inh: blocks human histone lysine methyltransferase G9a. Q96KQ7. G9a H3K9 monomethylation, AlphaScreen, 2 h. Potency, µM (top dose mostly 102 µM), inactives show at the top dose activity, negative = inhibition, actives largely listed as inhibitors. hit rate 8.8% among 350,000. AID 504332; further: potency means the concentration at half of the fitted maximal effect; nearly all actives have a fitted effect of over 75% in size
# Target sequence (Q96KQ7 913-1193 limits assumed): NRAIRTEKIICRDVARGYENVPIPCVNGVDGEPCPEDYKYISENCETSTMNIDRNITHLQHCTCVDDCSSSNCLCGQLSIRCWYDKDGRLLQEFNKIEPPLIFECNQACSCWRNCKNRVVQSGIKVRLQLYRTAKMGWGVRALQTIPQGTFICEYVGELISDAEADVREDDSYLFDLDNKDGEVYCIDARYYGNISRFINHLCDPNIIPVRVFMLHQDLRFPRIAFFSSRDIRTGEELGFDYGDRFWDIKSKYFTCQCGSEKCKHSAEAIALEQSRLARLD
#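 Quantitative HTS format: methyltransferase activity on a biotin-tagged H3K9 peptide is measured by AlphaScreen, using a rabbit anti-monomethyl-H3K9 antibody with streptavidin donor and anti-IgG acceptor beads. Final levels are 20 nM enzyme, 500 nM peptide, 20 uM SAM; 2 h RT.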
# Tau fluor counter: counter-screen for tau fibril formation inhibitors; tau K18 P301L Alexa594 fluorescence, heparin fibrillization; Potency, µM (doses to about 57.7 µM), inactives show top-dose activity change, negative = decrease; hit rate 0.93% among 280,000; AID 1463; further: potency means the concentration at half of the fitted maximal effect; nearly all actives have a fitted effect of over 55% in size
#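 Human tau K18 P301L (15 uM unlabeled, 0.24 uM Alexa 594-labeled) in 100 mM sodium acetate pH 7 with 20 uM heparin, 6 hr at 37 C. ThT 30 uM added, 1 hr ambient; Alexa 594 FP and total fluorescence read at 555/632 nm.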
# Tau fibril FP: blocks human tau fibril formation measured by polarization | hit rate 0.39% among 280,000 | P10636 | Potency, µM (titrated, usually from 57.7 µM), for inactives: at the highest dose activity, negative = inhibition, hits mostly inhibitors | K18 P301L tau heparin fibrillization, Alexa594 FP, 6 h; further: potency means the concentration at half of the fitted maximal effect; nearly all actives have a fitted effect of over 55% in size
# Target sequence (P10636 561-689 P618L limits assumed): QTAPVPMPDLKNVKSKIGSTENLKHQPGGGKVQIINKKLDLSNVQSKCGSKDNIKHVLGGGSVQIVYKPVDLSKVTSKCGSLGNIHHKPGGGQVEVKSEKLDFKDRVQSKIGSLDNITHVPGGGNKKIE
#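 Read-out: fluorescence polarization of Alexa 594-labeled tau (0.24 uM), 555 nm excitation, 632 nm emission. Mixtures held 15 uM unlabeled K18 P301L, compound and 20 uM heparin, pH 7 acetate buffer, incubated 6 hr at 37 C.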
# Tau fibril ThT: tau fibrillization inhibition (ThT binding) | recombinant tau K18 P301L (four-repeat tau fragment), heparin-induced fibrillization, ThT fluorescence | Potency, µM (doses to about 57.4 µM), inactives show at the highest dose activity, negative = inhibition, hits mostly inhibitors | hit rate 2.1% among 270,000; further: potency means the concentration at half of the fitted maximal effect; nearly all actives have a fitted effect of over 55% in size
#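 Tau K18 P301L fragment (15 uM unlabeled plus 0.24 uM Alexa 594-labeled) in 100 mM sodium acetate pH 7 with compound, fibrillization induced by 20 uM heparin for 6 hr at 37 C. Thioflavin T (30 uM) added, fluorescence read after 1 hr (ex 450, em 510 nm).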
# Sfp PPTase inh: blocks B. subtilis Sfp PPTase activity | Q9F4F7 | Biochemical Sfp PPTase activity, qHTS | Potency, µM, for the others: largest response in the series, negative = inhibition, actives largely listed as inhibitors | hit rate 3.5% among 310,000 | AID 1490;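 further: the enzyme is Sfp with the accession as filed and its product quenches rhodamine fluorescence; potency means the concentration at half of the fitted maximal effect; 0% = enzyme reaction without inhibitor and -100% = no enzyme wells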
#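 After 15 min at room temperature with compound, 15 nM Sfp received 5 uM rhodamine-CoA plus 12.5 uM BHQ-2-ybbR (50 mM Hepes pH 7.6, 10 mM MgCl2). Rate came from the fluorescence difference over 30 min, ex 525/em 598 nm.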
# The depositor's hits bear a star; u = inconclusive; x = no result shown; [ ] = another dose, or the depositor's remark. This is a sample that favours compounds with a hit; in the whole collection about 11% have one here. Unless noted, the call rests on the fitted dose curve; in most records, active means well fitted curve in the direction sought with a large enough effect; inconclusive means small, poorly fitted or top-dose-only effect, or another doubt; inactive means no such curve, though single readings can be large; an effect the other way counts as inactive or inconclusive. Unless noted, on the % scale 0 is the no-effect control and ±100 the full control effect.
SMILES,FBPA coupling cs,G9a inh,Tau fluor counter,Tau fibril FP,Tau fibril ThT,Sfp PPTase inh
Cc1ccc(OCC(=O)N2CCN(C(=O)CCC3CCCC3)CC2)cc1,-3.6,5.1%[59 µM],2.3%,9.3%,5.7%,14.1%
Cc1cccc(CNC(=O)c2ccc(Cn3c(SCc4cccc(F)c4)nc4cccnc43)cc2)c1,x,3.16µM*,-23.4%,-2.4%,-1.4%,x
O=C(COC(=O)COc1ccc(Nc2ccccc2)cc1)NCc1ccco1,-3.2,50.1µM*,-15.1%,0.3%,u,-14.3%
Cc1cccn2cc(COc3ccc(-c4ccccc4)cc3)nc12,3.2,-2.5%[59 µM],-27.5%,-7.8%,u,35.5µM*
CN1CCN(C(=S)NCCc2ccccc2)CC1,1.4,6.31µM*,-0.2%,-1.1%,-7.5%,-21.5%
Cc1cc(C)cc(NC(=S)NN)c1,-2.9,10µM*,u,6.0%,u,15.5%
NC(=S)NCCCC(N)C(=O)O (stereo not drawn),x,8.91µM*,-14.7%,u,u,x
CCOC(=O)c1[nH]c2ccc(OC)cc2c1NC(=O)c1ccccc1C(=O)O,0.1,44.7µM*,x,x,x,u
Cc1cc(N2CCOCC2)ccc1/C=C1\NC(=O)N(Cc2ccccc2F)C1=O,-3.1,13.9%[59 µM],-1.5%,5.2%,-1.5%,18.3%
CCCc1cc(=O)oc2c(CN3CCCC3)c(O)ccc12,1.3,22.2%,-0.2%,2.3%,1.8%,3.0%
NC(=O)c1cc(-c2csc(NCCc3ccccc3)n2)ccc1O,0.0,35.5µM*,x,x,x,u
CS(=O)(=O)O/N=C1\CCCCC1c1ccc([N+](=O)[O-])cc1[N+](=O)[O-] (stereo not drawn),1.2,39.8µM*,x,x,x,-7.8%
O=C(CSc1nnc(-c2ccccc2F)o1)NC(=O)Cc1ccccc1,x,1.6%[2.33 µM],x,x,x,x
O=C(Nc1ccccc1)c1ccc(-c2ccccc2Cl)o1,-7.5,50.1µM*,u,u,-18.8%,10.9%
Nc1nc2c(nc(Br)n2C2OC3COP(=O)(O)O[C@@H]3C2O)c(=O)[nH]1 (stereo partly drawn),x,-11.2%[59 µM],x,x,x,x
Cc1c(C)n(C)c2ccc(C(=O)Nc3cccc4ccccc34)cc12,-7.3,50.1µM*,u,2.0%,u,-11.4%
CS(=O)(=O)N(Cc1ccc(Cl)cc1)c1ccc(C(=O)N2CCN(c3ccccc3)CC2)cc1,-2.0,7.94µM*,-20.1%,8.0%,-21.3%,-14.8%
CCCCNC(=O)Nc1ccccc1CC,1.1,7.8%,-2.1%,3.2%,-3.3%,18.0%
CC(C)C[C@@H](CC(=O)N[C@@H](CCC(=O)O)CC(=O)O)NC(=O)[C@@H]1CCCC[C@H]1NC(=O)C[C@H](CCCN)NC(=O)C[C@H](CO)NC(=O)[C@@H]1CNCC[C@H]1N,0.3,x,-2.5%,3.8%,-7.4%,-18.4%
CCN1CCN(Cc2ccc(NC(=O)c3cc(NC(=O)c4ccc5n[nH]nc5c4)cc(OC)c3)cc2C(F)(F)F)CC1,-2.4,u,-29.1%,u,11.2%,14.2%
CCSc1nc(-c2cccnc2)ccc1C#N,-3.2,11.1%[59 µM],-3.7%,-2.8%,-1.0%,-1.2%
O=C(NC1CCCCC1)C(c1cccnc1)N(C(=O)c1ccc(Cl)nc1)C1CCCCC1 (stereo not drawn),6.1,31.7%[59 µM],-4.4%,1.8%,-5.0%,-7.8%
CCCCC/C=C\C/C=C\CCCCCCCC(=O)NCCc1ccc(O)c(O)c1,2.5,x,-21.1%,5.2%,-10.1%,10.0%
COc1ccc(C(C(=O)NCc2ccccc2)N(C(=O)Cn2nnc3ccccc32)c2ccc(F)cc2)cc1 (stereo not drawn),x,-40.4%[59 µM],-18.3%,-9.9%,-11.0%,x
O=C(O)C1CSC2(c3ccc(F)cc3)CCC(=O)N12 (stereo not drawn),5.3,56.2µM*,0.1%,0.1%,-2.1%,7.0%
SMILES,FBPA coupling cs,G9a inh,Tau fluor counter,Tau fibril FP,Tau fibril ThT,Sfp PPTase inh
O=C(CN1CCCCC1)N1CCc2ccccc21,0.4,11.6%,x,x,x,15.9%
O=C(Cn1c(=O)nc(-c2ccccc2)c2ccccc21)NCCCc1ccccc1,x,5.6%[59 µM],-2.7%,-3.5%,-0.4%,x
N#C/C(=C/c1ccncc1)c1nc2ccccc2c(=O)[nH]1,-0.3,44.7µM*,-11.3%,-2.6%,x,-16.9%
Cc1ccc(S(=O)(=O)N2C(=O)/C(=C3\SC(=S)NC3=O)c3ccccc32)cc1,-0.6,u,u,5.6%,u,2.1%
COc1cccc(OC)c1C(=O)NNS(=O)(=O)c1ccc2ccccc2c1,x,-6.3%[0.501 µM],x,x,x,9.1%
CCOc1ccc(-c2cnc(NCc3cccc(Cl)c3)n2C)cc1,x,7.94µM*,-22.3%,12.1%,u,x
COc1ccc(N(CC(=O)NC(C)C)S(=O)(=O)c2ccc(NC(C)=O)cc2)cc1,-1.4,1.41µM*,-6.8%,-2.0%,3.2%,7.2%
O=C(NCc1ccccc1)[C@@H]1C[C@H]1[C@@H](NP(=O)(c1ccccc1)c1ccccc1)c1ccccc1,4.1,1.5%,-2.5%,-6.0%,-8.6%,1.8%
c1ccc(CN2CCC3(CC2)Nc2ccccc2CO3)cc1,1.2,0.4%[12.7 µM],-1.9%,11.7%,-7.9%,8.2%
CSc1nc(Nc2ccc(Cl)cc2)c(C#N)c(=O)[nH]1,5.8,-8.8%,x,x,x,21.3%
COc1cc(/C=N/Nc2ccccc2)ccc1O,-5.0,14.1µM*,x,x,x,-29.5%
Cc1cccc2c1cnn2C(=O)CCC(=O)NCc1ccc(F)cc1,-0.1,2.6%,x,x,x,5.6%
Cc1ccc(NC2=NCC(=O)N2Cc2cccs2)cc1C,-0.5,-50.1%,-28.7%,6.8%,-14.9%,6.3%
Cc1ccc(-c2nnn(CC(=O)N(CC(=O)NC3CCCCC3)c3ccccc3F)n2)o1,-1.9,35.5µM*,x,x,x,-5.4%
CCC(C(=O)Nc1ccccc1OC)n1c(C(=O)OC)cc2sc(Cl)cc21 (stereo not drawn),x,-1.0%[59 µM],-29.6%,-15.9%,-5.5%,x
O=C(Oc1ccccc1C(=S)N1CCOCC1)c1ccccc1,-4.2,44.7µM*,x,x,x,-20.4%
Cc1ccc(S(=O)(=O)O/N=C2/CCCc3occc32)cc1,-6.4,50.1µM*,-4.6%,-4.9%,-11.1%,9.3%
CCOC(=O)NC1(Nc2ccc(Cl)cn2)Oc2ccccc2O1,-8.6,6.31µM*,-20.3%,u,u,31.6µM*
O=C(CSc1ncccn1)NC(=O)NCc1ccco1,0.8,-36.3%,-5.9%,-10.9%,-10.9%,-7.9%
